According to PubChem BioAssay AID720553 (National Center for Advancing Translational Sciences (NCATS), 2013):
About 3,300 (0.97%) of roughly 340,000 compounds were called active. The sample holds actives, similar compounds and a random draw of the others, so the mix is not that of the screen. Unmarked numbers belong to inactive results.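 Rule for the calls: active = maximum activity change below -70%; inconclusive = maximum activity change from -70% to -50%; inactive = maximum activity change above -50%.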

These compounds were tested on Potassium voltage-gated channel subfamily H member 2, brain isoform KCNH2 3.1 (human) (assay: qHTS for Inhibitors of KCHN2 3.1: Mutant qHTS). Settings: U2OS KCNH2 3.1, thallium flux FluxOr; hits give low values.
Method in brief: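 Thallium flux read-out: FluxOr dye with Red40 quencher in HBSS/HEPES, 45 min at RT. Rate constants from kinetic reads were normalized to positive and negative DMSO controls. Cells: U2OS virally expressing the 3.1 isoform.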
% is set by controls: 0 for no effect and ±100 for the full control effect.

| Compound | activity change |
| --- | --- |
| CCOc1ccc(S(=O)(=O)N2CCC(c3ccccc3)CC2)cc1C(=O)O | -0.0458% |
| CCOc1cc(/C=N/NC(=O)c2c(C)nc3ccc(Cl)cn23)ccc1O | 6.54% |
| O=C(O)C1CCCN1c1nc(Cl)ccc1[N+](=O)[O-] (configuration not stated) | -2.11% |
| CCC(=O)c1ccc(OCC(O)CN2CCN(c3cccc(C(F)(F)F)c3)CC2)cc1 (configuration not stated) | -77.4% (active) |
| CCOC(=O)N1CCN(C(=O)C2CCN(S(=O)(=O)c3cc(Cl)ccc3OCC)CC2)CC1 | -0.753% |
| O=C(COC(=O)c1ccccc1Cl)NC1CCCCCCC1 | -1.39% |
| C[C@H](O)[C@@H]1C(=O)N2CCc3c([nH]c4ccccc34)[C@@H]2C[C@@H]1N(C)C(=O)Nc1ccc(F)cc1 | -6% |
| O=C(COC(=O)c1ccc(S(=O)(=O)N2CCCCCC2)cc1)Nc1ccccc1C(F)(F)F | -2.65% |
| Cc1cccc2sc(N(CCCN(C)C)C(=O)CCS(=O)(=O)c3ccccc3)nc12 | -7.9% |
| C#CCN(C[C@@H]1[C@@H](OC(=O)NC2CC2)[C@@H](OC(=O)NC2CC2)Cn2c(=O)ccc(=O)n21)S(=O)(=O)c1ccc(C)cc1 | 0.102% |
| CCOC(=O)c1c(NC(=S)SC)sc(C(=O)N2CCc3ccccc3C2)c1C | -4.73% |
| C[C@H]1NS(=O)(=O)c2cc(Cl)ccc2O[C@@H]1c1ccccc1 | -5.74% |
| COc1ccc(CN2CN(C(C)C)CSC2=S)cc1 | -82.5% (active) |
| CCCCCC(=O)N1C[C@H](O)[C@@H](n2cc(COC(=O)c3ccccc3)nn2)C[C@@H]1c1ccc(C)cc1 | -34.6% |
| CNS(=O)(=O)c1ccc2c(c1)[nH]c(=S)n2C | 9.63% |
| CCOC(=O)Cn1c(=O)n(Cc2ccc(OC)cc2)c(=O)c2cccnc21 | -6.36% |
| O=C(CCN1CCN(C/C=C/c2ccccc2)CC1)Nc1cccc(F)c1 | -109% (active) |
| C[C@H]1CN([C@@H](C)CO)S(=O)(=O)c2ccc(-c3cccc(F)c3)cc2O[C@@H]1CN(C)C | -7.52% |
| O=Cc1cn(CCOc2ccc(F)cc2)c2ccccc12 | -5.46% |
| CC1CCN(C(=O)CSc2nnc(-c3ccco3)n2N)CC1 | 13.4% |
| Nc1nnc(SCC(=O)NC2CCCc3ccccc32)s1 (configuration not stated) | -15.6% |
| CC1(C2CC2)NC(=O)N(CC(=O)N2CCN(c3ccccc3F)CC2)C1=O (configuration not stated) | 3.05% |

| Compound | activity change |
| --- | --- |
| COc1cc(C(=O)NCCOC(=O)c2cccc(N(C)C)c2)cc(OC)c1OC | -77.8% (active) |
| CN(C)CCNC(=O)/C(=C/c1cccc([N+](=O)[O-])c1)NC(=O)c1ccccc1 | -83.8% (active) |
| CCOC(=O)N1CCN(CC(=O)Nc2ccc(F)cc2)CC1 | -43.8% |
| CCOc1ccc(C2c3[nH]c4ccccc4c3CCN2Cc2cn(CC)nc2C)cc1 (configuration not stated) | -7.11% |
| O=C(C[C@H]1C[C@H]2c3cc(NS(=O)(=O)c4ccc(F)cc4)ccc3O[C@H]2[C@H](CO)O1)NCc1cc(F)ccc1F | -4.51% |
| CC(Sc1nnc(CNC(=O)c2ccccc2F)n1C)C(=O)Nc1nccs1 (configuration not stated) | -211% (active) |
| CSCCC(NC(=O)COc1ccccc1)C(=O)N1CCN(c2cccc(C(F)(F)F)c2)CC1 (configuration not stated) | -70% (active) |
| O=C(c1cc2cc(F)ccc2[nH]1)N1CCN(c2ccc(F)cc2)CC1 | -39.9% |
| O=C(Nc1cc(S(=O)(=O)N2CCOCC2)ccc1OCC(F)(F)F)c1ccc(N2CCCC2=O)cc1 | -24.2% |
| CC12C(=O)N(c3ccccc3)C(=O)C1C(c1ccccc1)N1CCCN12 (configuration not stated) | 2.73% |
| CCOCCCN(C)C1CCN(C(=O)c2oc3ccccc3c2NC(=O)COc2cccc(C)c2)CC1 | -107% (active) |
| Cc1ccc(-c2nc3ccc(Cl)cn3c2Cc2ccccc2)cc1 | -5.74% |
| CCOc1ccc(CCNC(=O)COC(=O)c2ccc(C)c(S(=O)(=O)N3CCOCC3)c2)cc1OCC | 11.9% |
| CC(C)C(=O)Nc1cccc(NC(=O)c2ccc([N+](=O)[O-])cc2Cl)c1 | 18.7% |
| CCOC(=O)CSc1nc2c(sc(=S)n2CCc2ccccc2)c(=O)n1Cc1ccco1 | -91% (active) |
| CC1=C(C(=O)N2CCOCC2)CC(CC(=O)NCC2CCCCC2)C(=O)N1Cc1ccc(F)cc1 (configuration not stated) | -12.1% |
| COc1ccccc1C(=O)NCc1nnc(SC(C)C(=O)Nc2nccs2)n1C (configuration not stated) | -5.02% |
| Cc1ccc2c(CN3CCN(S(=O)(=O)c4ccccc4C(F)(F)F)CC3)cc(=O)oc2c1 | -74.7% (active) |
| CC(C)c1ccc(-c2noc(C3CCCN(S(C)(=O)=O)C3)n2)cc1 (configuration not stated) | -21.4% |
| COc1cccc(/C=N/NC(=O)C(=O)N2CCCC2)c1 | -74.7% (active) |
| CCOC(=O)C(C(=O)c1ccccc1)C(c1ccccc1)c1nccc2ccccc12 (configuration not stated) | -15.2% |
| Cc1ccc2nc(N(CCN(C)C)C(=O)C3=COCCO3)sc2c1 | -3.64% |

| Compound | activity change |
| --- | --- |
| CCn1c(CNS(=O)(=O)c2ccc(Cl)cc2)n[nH]c1=S | -7.51% |
| COc1ccc(SC[C@H](Cc2ccccc2)N2CCN(CCc3ccccc3)CCC2=O)cc1 | -105% (active) |
| CCCn1c(C(Cc2ccccc2)NC(=O)COC)nc2ccccc21 (configuration not stated) | -1.15% |
| CC1CCc2[nH]c3ccc(C(=O)N(C)CC(=O)Nc4cccc(F)c4)cc3c2C1 (configuration not stated) | 13.3% |
| COc1cccc(CC2(CO)CCCN(CC3=Cc4cc(OC)ccc4OC3)C2)c1 (configuration not stated) | -14.2% |
| O=C(/C=C/c1ccc(Cl)cc1)N1CCN(c2ccccc2[N+](=O)[O-])CC1 | -108% (active) |
| Cc1ccc(NC(=O)CN(C)C(=O)c2cccc(S(=O)(=O)N3CCCC3)c2)cc1 | 4.37% |
| C[C@@H]1CN([C@@H](C)CO)C(=O)CCCn2nncc2CO[C@H]1CN(C)Cc1ccc(C(F)(F)F)cc1 | 15.2% |
| COc1ccc(S(=O)(=O)N(C)C)cc1NC(=O)COC(=O)c1n[nH]c2ccccc12 | 9.12% |
| C[C@@H]1CN([C@H](C)CO)C(=O)CCCn2cc(nn2)CO[C@H]1CN(C)S(C)(=O)=O | 21.6% |
| COc1ccc(C(=O)OCC(=O)Nc2cc(C)on2)cc1F | -0.754% |
| Cc1cc2cc3n(c2nn1)N=C(Cl)CC3 | -0.335% |
| Cc1cc(C)c2cc(C#N)c(N3CCNCC3)nc2c1 | 15.5% |
| Cc1ccc(CN(C)Cc2cc(=O)oc3cc(C)c(Cl)cc23)cc1 | -12.5% |
| CCc1cc(C(N)=O)c(NC(=O)c2ccc(OC)cc2)s1 | 3.81% |
| CNc1nc(Nc2ccc(C)c(Cl)c2)nc(N)c1[N+](=O)[O-] | 6.15% |
| CN(c1ccccc1)S(=O)(=O)c1ccc(C(=O)NCc2cccnc2)cc1 | -7.84% |
| O=C(CSc1nnc(-c2ccccn2)n1-c1ccccc1)Nc1ccc2c(c1)OCO2 | 2.89% |
| CC(=O)Nc1ccc(CN2CCC(Oc3ccc(C(=O)N4CCCC4)cc3)CC2)cc1 | 9.17% |
| O=C(COc1ccc2ccc(=O)oc2c1)NCC(O)c1ccccc1 (configuration not stated) | -87.9% (active) |
| CCCCC(=O)Nc1ccc(C(=O)Nc2cc(C(F)(F)F)ccc2Cl)cc1 | -83.7% (active) |
| CCC1CCC2(CC1)NC(=O)N(CC(=O)Nc1ccc(OC)cc1)C2=O (configuration not stated) | 10.2% |

| Compound | activity change |
| --- | --- |
| Cc1ccc(NC(=O)c2ccn(C(=O)Nc3ccccc3)n2)c(C)c1 | 11.1% |
| Cc1sc2nc(CC(N)=O)[nH]c(=O)c2c1-c1ccccc1 | 4% |
| Cc1ccc(-c2ccc(C3=CC(=O)CC(C)(C)C3=O)cc2)cc1 | -9.04% |
| CCCCN(CCCC)C(=O)CCS(=O)(=O)c1ccc2c(c1)n(C)c(=O)c(=O)n2C | -1.58% |
| C#Cc1cc(N2CCN(C(=O)c3ccoc3)CC2)n2nc(-c3cccc(Cl)c3)cc2n1 | 2.49% |
| CCOc1ccc(C2c3[nH]c4ccccc4c3CCN2Cc2cccn2-c2ncccn2)cc1 (configuration not stated) | -73.3% (active) |
| COc1cccc(/C=C2\SC(=S)N(CCCC(=O)N3CCOCC3)C2=O)c1 | -1.71% |
| COc1ccc(NC(=O)CN(C)C(=O)c2cccc(S(=O)(=O)N3CCN(c4ccccc4)CC3)c2)cc1 | -101% (active) |
| CCCC(NC(=O)c1ccccc1)c1nc2ccccc2n1Cc1ccc(C(=O)OC)o1 (configuration not stated) | -82% (active) |
| Cc1cccc(C(=O)C(O)(c2ccccc2)C2CCCCC2=O)c1 (configuration not stated) | -14.9% |
| Cc1[nH]c2ccccc2c1C(=O)C(=O)NCc1nnnn1-c1cccc(F)c1 | -6.04% |
| COc1ccc(NC(=O)c2sc3nc(C)nc(N4CCN(c5ccccn5)CC4)c3c2C)c(OC)c1 | -30.8% |
| CCN1C(=O)[C@H]2[C@@H](c3ccc(C(F)(F)F)cc3)N[C@]3(CCCN(Cc4ccc(Br)cc4)C3=O)[C@H]2C1=O | -2.79% |
| COc1ccc(S(=O)(=O)NCC(c2ccc(C)cc2)N2CCN(C)CC2)cc1OC (configuration not stated) | -2.06% |
| CC(C)c1c(C(=O)N/N=C/c2ccc(-c3ccccc3)cc2)nnn1-c1nonc1N | -1.92% |
| Cn1c(SCC(=O)N2CCOCC2)nnc1-c1ccc(NC(=O)c2ccccc2F)cc1 | 7.57% |
| COc1ccc(-c2c(C#N)cnc(C)c2C)c(O)c1OC | 1.89% |
| O=C(COc1ccc([N+](=O)[O-])cc1Cl)Nn1cnnc1 | -17.4% |
| CCOC(=O)c1c(S(=O)(=O)Nc2cccc(Cl)c2)c(C)n(C)c1C | -89.7% (active) |
| CCCN1Cc2cccc(C(=O)Nc3ccc(S(=O)(=O)N4CCCCCC4)cc3)c2C1=O | -4.68% |
| CCOc1ccc(CC(=O)NC2CCN(Cc3ccccc3)CC2)cc1 | 19.9% |
